Data from PubChem BioAssay.
The source made the active and inactive calls. Unless noted, no rule for the calls is given here.

Key:
[1] = resazurin metabolic signal in HepG2 cells – cell-based, resazurin fluorescence, 24 h, PK04 Diversity Set, profiling panel (AID 1172); conditions: HepG2 viability, higher = more signal; also: test concentration not given here
[2] = budding yeast growth changes without added modifier – OD600, strain BY4716, 24 h, basal condition, primary screen (AID 1173); conditions: S. cerevisiae BY4716 growth, OD600, 24 h; higher = more signal, called active from +8 up or from −8 down
[3] = viability profiling in MM1S myeloma cells – cell-based, resazurin fluorescence, basal, 24 h, PK04 Diversity Set, profiling panel (AID 1174); conditions: higher = more signal, called active from +8 up or from −8 down;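 also: MM1S multiple myeloma cell line; test concentration not given here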
[4] = target: Dihydroorotate dehydrogenase (quinone), mitochondrial (Plasmodium falciparum (isolate 3D7)) (UniProt Q08210); assay: inhibition of P. falciparum DHODH – biochemical, C-terminal His tag, absorbance 600 nm, primary screen (AID 1175); conditions: PfDHODH enzyme, DCIP absorbance 600 nm; higher = more signal, called active from +8 up or from −8 down;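 also: recombinant parasite enzyme with a five histidine tag at its C terminus; test concentration not given here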
[5] = inhibition of PAO1 biofilm formation – strain PAO1, LB-PBS medium, absorbance 600 nm, primary screen (AID 1176); also: test concentration not given here; conditions: P. aeruginosa PAO1 growth/biofilm, A600, 12 h; higher = more signal
[6] = growth modulation of vineyard yeast isolate – strain RM11-1a, OD600, basal, 24 h, primary screen (AID 1177);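 also: cultures grown under basal conditions with no added stressor; test concentration not given here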; conditions: S. cerevisiae RM11-1a growth, OD600, 24 h; higher = more signal, called active from +8 up or from −8 down
[7] = growth of efflux-deficient E. coli DRC39 – strain DRC39, OD650, 24 h, E. coli filamentation inducers, primary screen (AID 1178);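 also: growth measured as culture turbidity by optical density at 650 nm; test concentration not given here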; conditions: E. coli DRC39 acrAB, higher = more signal, called active from +8 up or from −8 down
[8] = growth of efflux-deficient E. coli DRC39 – strain DRC39, OD650, 48 h, E. coli filamentation inducers, primary screen (AID 1179);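 also: screen aims at cell division blockers that make cells filament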; conditions: E. coli DRC39 delta-acrAB growth, higher = more signal, called active from +8 up or from −8 down
[9] = viability profiling in RPMI8226 myeloma cells – cell-based, resazurin fluorescence, basal, 24 h, PK04 Diversity Set, profiling panel (AID 1180); conditions: higher = more signal;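 also: RPMI8826 multiple myeloma cell line at 5000 cells per well; test concentration not given here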
[10] = target: E3 ubiquitin-protein ligase XIAP (Homo sapiens) (UniProt P98170); assay: small molecules binding XIAP protein – biophysical, small-molecule microarray, fluorescence 635 nm, primary screen (AID 1181); conditions: higher = more signal;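 also: score merges 667 nm emission and signal to noise over triplicate slides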
E3 ubiquitin-protein ligase XIAP (Homo sapiens), sequence (P98170 whole entry, looked up): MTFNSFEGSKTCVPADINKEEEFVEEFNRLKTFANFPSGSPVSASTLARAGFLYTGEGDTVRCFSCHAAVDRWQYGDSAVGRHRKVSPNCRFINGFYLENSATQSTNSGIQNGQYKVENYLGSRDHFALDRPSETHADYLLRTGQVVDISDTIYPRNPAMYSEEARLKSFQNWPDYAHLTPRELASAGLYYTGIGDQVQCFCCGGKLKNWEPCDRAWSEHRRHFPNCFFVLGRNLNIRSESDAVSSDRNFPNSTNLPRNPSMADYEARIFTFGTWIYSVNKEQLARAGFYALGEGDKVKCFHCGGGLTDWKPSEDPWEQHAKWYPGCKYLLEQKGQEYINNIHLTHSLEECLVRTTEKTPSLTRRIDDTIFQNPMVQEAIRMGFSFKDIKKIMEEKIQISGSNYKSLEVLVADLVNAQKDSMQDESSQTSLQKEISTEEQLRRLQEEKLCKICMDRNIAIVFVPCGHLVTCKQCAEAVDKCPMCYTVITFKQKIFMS

Dihydroorotate dehydrogenase (quinone), mitochondrial (Plasmodium falciparum (isolate 3D7)), sequence (Q08210 whole entry, looked up): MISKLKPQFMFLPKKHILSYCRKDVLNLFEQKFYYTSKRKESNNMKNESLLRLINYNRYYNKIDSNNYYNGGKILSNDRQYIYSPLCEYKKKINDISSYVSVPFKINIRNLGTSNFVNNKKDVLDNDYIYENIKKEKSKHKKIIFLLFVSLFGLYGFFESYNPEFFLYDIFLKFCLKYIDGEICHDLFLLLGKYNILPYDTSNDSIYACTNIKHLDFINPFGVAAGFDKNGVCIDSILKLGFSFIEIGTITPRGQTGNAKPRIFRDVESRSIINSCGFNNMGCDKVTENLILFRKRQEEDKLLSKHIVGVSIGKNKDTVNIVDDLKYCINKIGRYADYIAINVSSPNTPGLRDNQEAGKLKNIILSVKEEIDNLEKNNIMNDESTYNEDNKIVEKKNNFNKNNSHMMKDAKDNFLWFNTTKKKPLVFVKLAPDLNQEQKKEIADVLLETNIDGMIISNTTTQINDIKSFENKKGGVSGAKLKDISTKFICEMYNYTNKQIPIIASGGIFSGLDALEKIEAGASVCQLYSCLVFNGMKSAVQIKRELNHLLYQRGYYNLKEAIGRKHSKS

Compound	z-score [1]	z-score [2]	z-score [3]	composite z-score [4]	z-score [5]	z-score [6]	z-score [7]	z-score [8]	z-score [9]	composite z-score [10]
[N-]=[N+]=Nc1ccccc1C[C@]1(C(=O)NCCN2CCOCC2)N=C(c2ccc(OCCCO)cc2)O[C@H]1c1ccccc1	0.224	-3.1 (inactive)	-0.359 (inactive)	-0.0351 (inactive)	0.565 (inactive)	-0.52 (inactive)	0.148 (inactive)	-0.338 (inactive)	-0.554	0.0679
Cc1ccc(S[C@]2(C(=O)NCC(C)C)CC(=O)N(Cc3ccccc3Cl)[C@@H]2c2ccc(CO)cc2)cc1	-0.0675	-0.511 (inactive)	0.196 (inactive)	-0.223 (inactive)	-0.205 (inactive)	0.343 (inactive)	-0.115 (inactive)	-0.219 (inactive)	0.405	0.012
CC(C)(C)OC(=O)CC[C@]1(C(=O)N2CCCCC2)N=C(c2ccc(OCCCO)cc2)O[C@H]1c1ccccc1N=[N+]=[N-]	0.188	0.367 (inactive)	-1.79 (inactive)	0.107 (inactive)	0.466 (inactive)	1.01 (inactive)	1.82 (inactive)	1.04 (inactive)	-1.32	-0.0304
C=CCNC(=O)[C@@H]1[C@H]2C(=O)O[C@H](c3ccccc3)[C@H](c3ccccc3)N2[C@H](c2ccc(O)cc2)[C@@]12C(=O)N(C(=O)OCCOC)c1ccccc12	0.09	0.57 (inactive)	0.177 (inactive)	-0.186 (inactive)	0.817 (inactive)	1.01 (inactive)	-0.233 (inactive)	-0.33 (inactive)	0.209	-0.17
C[C@H]1NC(=O)[C@H](Cc2ccccc2)NC(=O)[C@@]23C(=O)N[C@@H](Cc4ccccc4)C2[C@H](C)[C@@]2(C)O[C@H]2C3/C=C/C/C=C\CNC1=O (stereo not given in full)	-0.23	0.0145 (inactive)	0.557 (inactive)	0.742 (inactive)	-0.246 (inactive)	1.16 (inactive)	1.32 (inactive)	0.64 (inactive)	1.07	-0.173
CC(C)OC(=O)CC(=O)CC(O)c1ccc(C#N)cc1 (stereo not given)	0.602	-0.0106 (inactive)	0.8 (inactive)	-1.12 (inactive)	-0.088 (inactive)	-0.608 (inactive)	-0.0611 (inactive)	1.44 (inactive)	1.43	-0.194
COCCCNC(=O)[C@@]1(c2ccc([N+](=O)[O-])cc2)CC(=O)N(CC23CC4CC(CC(C4)C2)C3)[C@@H]1c1ccc(CO)cc1	-1.04	-0.67 (inactive)	-1.62 (inactive)	0.431 (inactive)	0.981 (inactive)	-0.24 (inactive)	0.788 (inactive)	0.351 (inactive)	-1.96	0.0374
CO[C@H]1O[C@H](CO)[C@@H](OC(=O)Nc2ccc(Oc3ccccc3)cc2)[C@H](OC(=O)Nc2ccccc2)[C@H]1OC(=O)Nc1ccccc1	-2.18	-0.494 (inactive)	-2.36 (inactive)	-0.996 (inactive)	1.97 (inactive)	2.67 (inactive)	1.57 (inactive)	0.561 (inactive)	-2.48	0.0668
CCOC(=O)C[C@H]1[C@H](OC(=O)Cc2ccc3c(c2)OCO3)[C@@H](NC(=O)c2ccc(-c3ccccc3)cc2)c2cc(OCCCO)ccc2N1C(=O)c1ccccc1	0.0575	0.188 (inactive)	0.106 (inactive)	-0.0887 (inactive)	0.608 (inactive)	0.412 (inactive)	1.02 (inactive)	1.16 (inactive)	-0.264	-0.17
CCOC(=O)[C@H]1C/C=C/C[C@H](C(=O)OCC)C(=O)O[C@H]2[C@@H](OC)O[C@H](CO)[C@@H](OC(=O)Nc3ccc4c(c3)OCO4)[C@@H]2OC1=O	-4.19	0.273 (inactive)	-6.98 (inactive)	0.0446 (inactive)	1.2 (inactive)	1.06 (inactive)	1.03 (inactive)	1.53 (inactive)	-6.84	-0.102
O=C(O)[C@H]1C[C@H]2C(=O)NCC(=O)N2[C@H]1c1ccc(O)cc1	1.46	-1.25 (inactive)	0.866 (inactive)	-0.592 (inactive)	0.0904 (inactive)	-0.804 (inactive)	1.49 (inactive)	1.51 (inactive)	0.839	-0.211
COc1ccc(C#Cc2ccc3c(c2)[C@]2(C(=O)N3)[C@H](c3ccc(O)cc3)N3[C@H](c4ccccc4)[C@H](c4ccccc4)OC(=O)[C@H]3[C@@H]2C(=O)NC[C@H](O)c2ccccc2)cc1	-0.689	1.81 (inactive)	-2.56 (inactive)	-3.64 (inactive)	0.325 (inactive)	2.71 (inactive)	0.106 (inactive)	0.105 (inactive)	-4.1	-0.0749
C=CCNC(=O)[C@@H]1[C@H]2C(=O)O[C@H](c3ccccc3)[C@H](c3ccccc3)N2[C@H](c2ccc(OCCO)cc2)[C@@]12C(=O)Nc1ccccc12	0.61	-1.67 (inactive)	-0.0761 (inactive)	-2.04 (inactive)	3.15 (inactive)	-0.412 (inactive)	1.34 (inactive)	0.548 (inactive)	-0.0855	0.0192
C=CCOC(=O)[C@H]1[C@@H]2C(=O)O[C@@H](c3ccccc3)[C@@H](c3ccccc3)N2[C@@H](c2ccc(OCCOC(=O)[C@@H]3C[C@@H]4C(=O)NCC(=O)N4[C@@H]3c3ccc(O)cc3)cc2)[C@]12C(=O)Nc1ccccc12	0.558	-0.0301 (inactive)	1.56 (inactive)	-0.803 (inactive)	2.05 (inactive)	-1.38 (inactive)	0.971 (inactive)	1.61 (inactive)	0.765	-0.121
CCOC(=O)[C@H]1C[C@H]2O[C@@]23C[C@H]1C(=O)N1CCCC1[C@@H]3O[Si](C)(C)C(C)(C)C (stereo not given in full)	-0.332	-4.67 (inactive)	-0.88 (inactive)	-0.17 (inactive)	0.367 (inactive)	-0.521 (inactive)	-0.205 (inactive)	-0.595 (inactive)	0.0096	-0.083
C#CCN(C(/C=C/c1ccccc1)CO)C(C(=O)O)c1ccccc1 (stereo not given)	-0.589	-2.64 (inactive)	0.274 (inactive)	-3.17 (inactive)	-0.565 (inactive)	-0.643 (inactive)	1.6 (inactive)	-0.198 (inactive)	-0.0777	-0.175
O=c1oc(-c2ccccc2)nc2cc(Br)ccc12	-0.284	-2.41 (inactive)	0.0202 (inactive)	0.336 (inactive)	0.0493 (inactive)	1.6 (inactive)	-0.117 (inactive)	-0.39 (inactive)	-0.194	0.208
CCOc1cc(C(O)C2C=CC3C(=O)N(c4ccccc4)C(=O)C3N2Nc2ccc([N+](=O)[O-])cc2)ccc1O (stereo not given)	-0.506	-0.571 (inactive)	-0.669 (inactive)	0.377 (inactive)	0.878 (inactive)	-0.864 (inactive)	-0.763 (inactive)	-0.709 (inactive)	-0.901	-0.127
C=CCN1C(=O)[C@]2(O[C@H](CCO)[C@@H]([Si](C)(C)c3ccc(OC)cc3)[C@@H]2C)c2cc(NC(=O)[C@H](C)O)ccc21	-0.646	-0.151 (inactive)	-1.43 (inactive)	0.235 (inactive)	0.0943 (inactive)	2.79 (inactive)	-0.483 (inactive)	-0.955 (inactive)	-2.8	0.0223
COCCOC(=O)N1C(=O)[C@@]2(c3cc(C#CCC(C(=O)OC)C(=O)OC)ccc31)[C@H](c1ccccc1OCCO)N1[C@H](c3ccccc3)[C@H](c3ccccc3)OC(=O)[C@H]1[C@@H]2C(=O)N1CCc2cc(OC)c(OC)cc2C1	1.68	0.983 (inactive)	1.58 (inactive)	-0.857 (inactive)	1.45 (inactive)	1.16 (inactive)	0.252 (inactive)	-0.441 (inactive)	1.78	0.314
[N-]=[N+]=NCc1ccccc1[C@@H]1OC(c2ccc(OCCCO)cc2)=N[C@]1(Cc1ccccc1)C(=O)N1CCCCC1	-0.596	-1.11 (inactive)	-1.3 (inactive)	0.678 (inactive)	-0.621 (inactive)	1.48 (inactive)	0.775 (inactive)	0.345 (inactive)	-0.94	-0.257
C=CC[C@@H](OC(=O)Nc1ccc(OC)cc1)c1ccc(O)c2ccccc12	-1.07	-16.6 (active)	-6.13 (inactive)	-7.4 (inactive)	1.73 (inactive)	-20.3 (active)	0.305 (inactive)	-0.473 (inactive)	-4.48	0.0413
COc1ccccc1CN1C(=O)c2ccccc2[C@@H](C(=O)NCCN2CCOCC2)[C@@H]1c1ccc(CO)cc1	0.505	-0.248 (inactive)	-0.0527 (inactive)	0.249 (inactive)	1.56 (inactive)	-0.0436 (inactive)	0.187 (inactive)	-0.0251 (inactive)	0.154	0.101
C=CC[C@@]1(C(=O)N2CCOCC2)N=C(c2ccc(OCCCO)cc2)O[C@@H]1c1ccccc1N=[N+]=[N-]	-0.268	-1.24 (inactive)	-1.64 (inactive)	0.443 (inactive)	-0.236 (inactive)	0.367 (inactive)	0.992 (inactive)	0.123 (inactive)	-1.33	0.117
O=C1N(CCS(=O)(=O)c2ccccc2)Cc2ccccc2C[C@]12N=C(c1ccc(OCCCO)cc1)O[C@@H]2c1ccccc1	-1.08	1.07 (inactive)	-2.68 (inactive)	-1.48 (inactive)	0.0658 (inactive)	1.52 (inactive)	-0.0937 (inactive)	1.28 (inactive)	-1.99	0.0191
